# Experimental data: the supplement of paper PMC4466140
# Legend:
# Assay in all cases: SPOT peptide array binding signal intensity (averaged, normalized) (arbitrary units (background-subtracted, floor 0; scale differs between SH3 domains)); higher = stronger binding of the SH3 domain to the peptide
# AgAbp1 = target: AgAbp1
# Protocol: (§1)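 GST-tagged SH3 domains from S. cerevisiae (Sc), A. gossypii (Ag), C. albicans (Ca) and S. pombe (Sp) were incubated at 10 ug/ml overnight at 4 C on cellulose SPOT membranes carrying 292 synthetic 15-mer peptides mined from the S. cerevisiae proteome (cysteines replaced by serines). Binding was detected with anti-GST antibody, HRP secondary and chemiluminescence, quantified with Genespotter, and reported as normalized spot intensities averaged over biological replicates.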
# AgBbc1 = target: AgBbc1
# Protocol: as §1
# AgBem1-D1 = target: AgBem1-D1
# Protocol: as §1
# AgBzz1-D1 = target: AgBzz1-D1
# Protocol: as §1
# AgBzz1-D2 = target: AgBzz1-D2
# Protocol: as §1
# AgCyk3 = target: AgCyk3
# Protocol: as §1
# AgFus1 = target: AgFus1
# Protocol: as §1
# AgHof1 = target: AgHof1
# Protocol: as §1
# AgHse1 = target: AgHse1
# Protocol: as §1
# AgLsb1 = target: AgLsb1
# Protocol: as §1
# AgLsb4 = target: AgLsb4
# Protocol: as §1
# AgMyo5 = target: AgMyo5
# Protocol: as §1
# AgNbp2 = target: AgNbp2
# Protocol: as §1
# AgRvs167 = target: AgRvs167
# Protocol: as §1
# AgSho1 = target: AgSho1
# Protocol: as §1
# AgSla1-D1-D2 = target: AgSla1-D1-D2
# Protocol: as §1
# AgSla1-D3 = target: AgSla1-D3
# Protocol: as §1
# CaAbp1-D1 = target: CaAbp1-D1
# Protocol: as §1
# CaAbp1-D2 = target: CaAbp1-D2
# Protocol: as §1
# CaBbc1 = target: CaBbc1
# Protocol: as §1
# CaBem1-D1 = target: CaBem1-D1
# Protocol: as §1
# CaBzz1-D1 = target: CaBzz1-D1
# Protocol: as §1
# CaBzz1-D2 = target: CaBzz1-D2
# Protocol: as §1
# CaCyk3 = target: CaCyk3
# Protocol: as §1
# CaFus1 = target: CaFus1
# Protocol: as §1
# CaHof1 = target: CaHof1
# Protocol: as §1
# CaHse1 = target: CaHse1
# Protocol: as §1
# CaLsb1 = target: CaLsb1
# Protocol: as §1
# CaLsb4 = target: CaLsb4
# Protocol: as §1
# CaMyo5 = target: CaMyo5
# Protocol: as §1
# CaNbp2 = target: CaNbp2
# Protocol: as §1
# CaRvs167 = target: CaRvs167
# Protocol: as §1
# CaRvs167-3 = target: CaRvs167-3
# Protocol: as §1
# CaSho1 = target: CaSho1
# Protocol: as §1
# CaSla1-D1-D2 = target: CaSla1-D1-D2
# Protocol: as §1
# CaSla1-D3 = target: CaSla1-D3
# Protocol: as §1
# ScAbp1 = target: ScAbp1
# Protocol: as §1
# ScBbc1 = target: ScBbc1
# Protocol: as §1
# ScBem1-D1 = target: ScBem1-D1
# Protocol: as §1
# ScBzz1-D1 = target: ScBzz1-D1
# Protocol: as §1
# ScBzz1-D2 = target: ScBzz1-D2
# Protocol: as §1
# ScCyk3 = target: ScCyk3
# Protocol: as §1
# ScFus1 = target: ScFus1
# Protocol: as §1
# ScHof1 = target: ScHof1
# Protocol: as §1
# ScHse1 = target: ScHse1
# Protocol: as §1
# ScLsb1 = target: ScLsb1
# Protocol: as §1
# ScLsb2 = target: ScLsb2
# Protocol: as §1
# ScLsb3 = target: ScLsb3
# Protocol: as §1
# ScLsb4 = target: ScLsb4
# Protocol: as §1
# ScMyo3 = target: ScMyo3
# Protocol: as §1
# ScMyo5 = target: ScMyo5
# Protocol: as §1
# ScNbp2 = target: ScNbp2
# Protocol: as §1
# ScPex13 = target: ScPex13
# Protocol: as §1
# ScRvs167 = target: ScRvs167
# Protocol: as §1
# ScSho1 = target: ScSho1
# Protocol: as §1
# ScSla1-D1-D2 = target: ScSla1-D1-D2
# Protocol: as §1
# ScSla1-D3 = target: ScSla1-D3
# Protocol: as §1
# SpAbp1-D1 = target: SpAbp1-D1
# Protocol: as §1
# SpBbc1 = target: SpBbc1
# Protocol: as §1
# SpBzz1-D1 = target: SpBzz1-D1
# Protocol: as §1
# SpBzz1-D2 = target: SpBzz1-D2
# Protocol: as §1
# SpCyk3 = target: SpCyk3
# Protocol: as §1
# SpHof1 = target: SpHof1
# Protocol: as §1
# SpHof1-2 = target: SpHof1-2
# Protocol: as §1
# SpHof1-3 = target: SpHof1-3
# Protocol: as §1
# SpHse1 = target: SpHse1
# Protocol: as §1
# SpLsb1 = target: SpLsb1
# Protocol: as §1
# SpLsb4 = target: SpLsb4
# Protocol: as §1
# SpMyo1 = target: SpMyo1
# Protocol: as §1
# SpNbp2 = target: SpNbp2
# Protocol: as §1
# SpPex13 = target: SpPex13
# Protocol: as §1
# SpRvs167 = target: SpRvs167
# Protocol: as §1
# SpSla1-D1-D2 = target: SpSla1-D1-D2
# Protocol: as §1
# SpSla1-D3 = target: SpSla1-D3
# Protocol: as §1
binder,measurement,setting,value
LSKRLPLRFPEHTSS,SPOT peptide array binding signal intensity,AgAbp1,48
same,SPOT peptide array binding signal intensity,AgBbc1,5.5
same,SPOT peptide array binding signal intensity,AgBem1-D1,≤ 0
same,SPOT peptide array binding signal intensity,AgBzz1-D1,9
same,SPOT peptide array binding signal intensity,AgBzz1-D2,17
same,SPOT peptide array binding signal intensity,AgCyk3,≤ 0
same,SPOT peptide array binding signal intensity,AgFus1,102
same,SPOT peptide array binding signal intensity,AgHof1,67.5
same,SPOT peptide array binding signal intensity,AgHse1,234
same,SPOT peptide array binding signal intensity,AgLsb1,5.5
same,SPOT peptide array binding signal intensity,AgLsb4,53.5
same,SPOT peptide array binding signal intensity,AgMyo5,≤ 0
same,SPOT peptide array binding signal intensity,AgNbp2,10
same,SPOT peptide array binding signal intensity,AgRvs167,1.33
same,SPOT peptide array binding signal intensity,AgSho1,17
same,SPOT peptide array binding signal intensity,AgSla1-D1-D2,2
same,SPOT peptide array binding signal intensity,AgSla1-D3,≤ 0
same,SPOT peptide array binding signal intensity,CaAbp1-D1,462
same,SPOT peptide array binding signal intensity,CaAbp1-D2,220
same,SPOT peptide array binding signal intensity,CaBbc1,27.2
same,SPOT peptide array binding signal intensity,CaBem1-D1,10
same,SPOT peptide array binding signal intensity,CaBzz1-D1,22
same,SPOT peptide array binding signal intensity,CaBzz1-D2,60.8
same,SPOT peptide array binding signal intensity,CaCyk3,4
same,SPOT peptide array binding signal intensity,CaFus1,402
same,SPOT peptide array binding signal intensity,CaHof1,0.75
same,SPOT peptide array binding signal intensity,CaHse1,81
same,SPOT peptide array binding signal intensity,CaLsb1,1
same,SPOT peptide array binding signal intensity,CaLsb4,136
same,SPOT peptide array binding signal intensity,CaMyo5,≤ 0
same,SPOT peptide array binding signal intensity,CaNbp2,63.5
same,SPOT peptide array binding signal intensity,CaRvs167,15.2
same,SPOT peptide array binding signal intensity,CaRvs167-3,15.8
same,SPOT peptide array binding signal intensity,CaSho1,212
same,SPOT peptide array binding signal intensity,CaSla1-D1-D2,≤ 0
same,SPOT peptide array binding signal intensity,CaSla1-D3,1
same,SPOT peptide array binding signal intensity,ScAbp1,63.5
same,SPOT peptide array binding signal intensity,ScBbc1,≤ 0
same,SPOT peptide array binding signal intensity,ScBem1-D1,23.5
same,SPOT peptide array binding signal intensity,ScBzz1-D1,10.5
same,SPOT peptide array binding signal intensity,ScBzz1-D2,17
same,SPOT peptide array binding signal intensity,ScCyk3,61
same,SPOT peptide array binding signal intensity,ScFus1,81
same,SPOT peptide array binding signal intensity,ScHof1,4.25
same,SPOT peptide array binding signal intensity,ScHse1,532
same,SPOT peptide array binding signal intensity,ScLsb1,4
same,SPOT peptide array binding signal intensity,ScLsb2,≤ 0
same,SPOT peptide array binding signal intensity,ScLsb3,492
same,SPOT peptide array binding signal intensity,ScLsb4,10.5
same,SPOT peptide array binding signal intensity,ScMyo3,≤ 0
same,SPOT peptide array binding signal intensity,ScMyo5,≤ 0
same,SPOT peptide array binding signal intensity,ScNbp2,50
same,SPOT peptide array binding signal intensity,ScPex13,≤ 0
same,SPOT peptide array binding signal intensity,ScRvs167,231
same,SPOT peptide array binding signal intensity,ScSho1,952
same,SPOT peptide array binding signal intensity,ScSla1-D1-D2,6
same,SPOT peptide array binding signal intensity,ScSla1-D3,4.75
same,SPOT peptide array binding signal intensity,SpAbp1-D1,228
same,SPOT peptide array binding signal intensity,SpBbc1,1.5
same,SPOT peptide array binding signal intensity,SpBzz1-D1,132
same,SPOT peptide array binding signal intensity,SpBzz1-D2,≤ 0
same,SPOT peptide array binding signal intensity,SpCyk3,≤ 0
same,SPOT peptide array binding signal intensity,SpHof1,86
same,SPOT peptide array binding signal intensity,SpHof1-2,36.2
same,SPOT peptide array binding signal intensity,SpHof1-3,538
same,SPOT peptide array binding signal intensity,SpHse1,403
same,SPOT peptide array binding signal intensity,SpLsb1,4.75
same,SPOT peptide array binding signal intensity,SpLsb4,1200
same,SPOT peptide array binding signal intensity,SpMyo1,3.75
same,SPOT peptide array binding signal intensity,SpNbp2,32
same,SPOT peptide array binding signal intensity,SpPex13,2
same,SPOT peptide array binding signal intensity,SpRvs167,143
same,SPOT peptide array binding signal intensity,SpSla1-D1-D2,≤ 0
same,SPOT peptide array binding signal intensity,SpSla1-D3,≤ 0
RLPAPPPPPRRGPAP,SPOT peptide array binding signal intensity,CaNbp2,63.5
same,SPOT peptide array binding signal intensity,CaRvs167,223
same,SPOT peptide array binding signal intensity,CaRvs167-3,9.25
same,SPOT peptide array binding signal intensity,CaSho1,11
same,SPOT peptide array binding signal intensity,CaSla1-D1-D2,2140
same,SPOT peptide array binding signal intensity,CaSla1-D3,20.2
same,SPOT peptide array binding signal intensity,ScAbp1,53
same,SPOT peptide array binding signal intensity,ScBbc1,198
same,SPOT peptide array binding signal intensity,ScBem1-D1,3.5
same,SPOT peptide array binding signal intensity,ScBzz1-D1,222
same,SPOT peptide array binding signal intensity,ScBzz1-D2,47.5
same,SPOT peptide array binding signal intensity,ScCyk3,5
same,SPOT peptide array binding signal intensity,ScFus1,≤ 0
same,SPOT peptide array binding signal intensity,ScHof1,175
same,SPOT peptide array binding signal intensity,ScHse1,173
same,SPOT peptide array binding signal intensity,ScLsb1,27.2
same,SPOT peptide array binding signal intensity,ScLsb2,5.5
same,SPOT peptide array binding signal intensity,ScLsb3,832
same,SPOT peptide array binding signal intensity,ScLsb4,413
same,SPOT peptide array binding signal intensity,ScMyo3,881
same,SPOT peptide array binding signal intensity,ScMyo5,795
same,SPOT peptide array binding signal intensity,ScNbp2,30.5
same,SPOT peptide array binding signal intensity,ScPex13,502
same,SPOT peptide array binding signal intensity,ScRvs167,795
same,SPOT peptide array binding signal intensity,ScSho1,188
same,SPOT peptide array binding signal intensity,ScSla1-D1-D2,3480
same,SPOT peptide array binding signal intensity,ScSla1-D3,3.5
same,SPOT peptide array binding signal intensity,SpAbp1-D1,69
same,SPOT peptide array binding signal intensity,SpBbc1,20
same,SPOT peptide array binding signal intensity,SpBzz1-D1,4030
same,SPOT peptide array binding signal intensity,SpBzz1-D2,64.8
same,SPOT peptide array binding signal intensity,SpCyk3,57
same,SPOT peptide array binding signal intensity,SpHof1,115
same,SPOT peptide array binding signal intensity,SpHof1-2,166
same,SPOT peptide array binding signal intensity,SpHof1-3,1070
same,SPOT peptide array binding signal intensity,SpHse1,2.25
same,SPOT peptide array binding signal intensity,SpLsb1,12.2
same,SPOT peptide array binding signal intensity,SpLsb4,1800
same,SPOT peptide array binding signal intensity,SpMyo1,510
same,SPOT peptide array binding signal intensity,SpNbp2,12
same,SPOT peptide array binding signal intensity,SpPex13,≤ 0
same,SPOT peptide array binding signal intensity,SpRvs167,1170
same,SPOT peptide array binding signal intensity,SpSla1-D1-D2,339
same,SPOT peptide array binding signal intensity,SpSla1-D3,≤ 0
